M1 PAM: human CHRM1 positive allosteric modulation. P11229. CHO-K1 hM1, Fluo-8 calcium fluorescence, ACh EC20; 0% = ACh EC20, 100% = maximal ACh. activation, % at 3 µM. 0.088% of 360,000 active. AID 588819; in the data active = activation above about 19%, passing the limit was not always enough
Target sequence (P11229 whole entry, looked up): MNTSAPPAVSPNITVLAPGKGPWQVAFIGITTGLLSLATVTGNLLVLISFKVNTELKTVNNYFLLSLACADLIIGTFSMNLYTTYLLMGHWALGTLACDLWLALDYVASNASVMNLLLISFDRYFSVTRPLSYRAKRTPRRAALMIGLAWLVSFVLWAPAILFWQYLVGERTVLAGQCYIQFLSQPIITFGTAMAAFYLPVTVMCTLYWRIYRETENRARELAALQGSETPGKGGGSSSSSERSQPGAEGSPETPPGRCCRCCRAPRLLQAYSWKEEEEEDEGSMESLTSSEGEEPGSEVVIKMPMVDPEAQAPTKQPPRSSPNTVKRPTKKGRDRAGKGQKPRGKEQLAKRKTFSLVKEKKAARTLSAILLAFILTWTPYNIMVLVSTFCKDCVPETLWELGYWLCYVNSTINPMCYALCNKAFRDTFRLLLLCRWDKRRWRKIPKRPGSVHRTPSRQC
CHRM1 antagonist: human CHRM1 antagonism; CHO-K1 hM1, Fluo-8 calcium fluorescence, ACh EC80 antagonist; inhibition, % at 3 µM; 1.3% of 360,000 active; AID 588852;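 active = percent inhibition above its own plate's cutoff, namely the mean of that plate's compound wells plus 3 SD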;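 also: peak over basal fluorescence ratio during 140 s after agonist addition; 0% = ACh EC80 plus DMSO and 100% = DMSO alone without agonist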
CHO-K1 Ca antag: M1 antagonist counterscreen hit in parental CHO-K1 cells; 0.6% of 360,000 active; AID 602250; inhibition, % at 3 µM; ATP-induced calcium, Fluo-8 fluorescence;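 active = inhibition above a per-plate cutoff, the plate's mean sample inhibition plus 3 SD, cut at about 24% in these data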;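 also: 0% = DMSO plus EC80 ATP and 100% = DMSO alone without ATP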
CHO-K1 Ca PAM: M1 PAM counterscreen hit in parental CHO-K1 cells | ATP EC20, Fluo-8 calcium fluorescence; 0% at ATP EC20, 100% at ATP max | 0.02% of 360,000 active | activation, % at 3 µM;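 active = activation above the run cutoff, the mean activation of all test compounds plus 3 SD, cut at about 40% in these data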;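 also: peak over basal fluorescence ratio in a 140 s read after ATP addition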
CHO-K1 Ca ag: nonselective activator or artifact in parental CHO-K1 cells | activation, % at 3 µM | Fluo-8 calcium fluorescence; scaled to maximal ATP response, vehicle zero | 0.48% of 360,000 active | AID 602248; in the data active = activation above about 15%;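 also: untransfected CHO-K1 host cells lacking M1 receptor as counterscreen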
CHRM1 agonist: agonists of human M1 muscarinic receptor; P11229; CHO-K1 hM1, Fluo-8 calcium fluorescence, agonist mode; 0% DMSO, 100% acetylcholine EC100; activation, % at 3 µM; 0.33% of 360,000 active;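 active = activation above the run's mean compound activation plus 3 SD, cut at about 16% in these data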;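 also: peak over basal fluorescence ratio within a 140 s kinetic read after compound addition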
Starred values were filed as active, the others as inactive; . = no result given. In the library only some 2.3% were active in any assay of this set; here they are far more common.

SMILES	M1 PAM	CHRM1 antagonist	CHO-K1 Ca antag	CHO-K1 Ca PAM	CHO-K1 Ca ag	CHRM1 agonist
COc1ccc(Cc2nc3ccccc3[nH]2)cc1OC	1.5	4.9	46.5*	-2.9	0.3	-6.4
O=C(/C=C/Nc1ccccc1)c1ccc(Oc2ncccn2)cc1	3.0	5.2	26.5*	-6.8	0.0	-4.0
COc1ccc(CN2CCSc3sccc3C2=O)cc1	3.3	-4.1	-5.2	-8.0	0.1	-4.6
O=C(C1CC(c2ccc(F)cc2)=NO1)N1CCCCC1 (centres undefined)	-2.1	2.8	-12.0	13.8	0.5	-3.1
OC(CNC1CCCc2ccccc21)COc1ccc2ccccc2c1 (centres undefined)	6.2	5.8	-5.9	26.6	7.0	-1.4
N/C(Cc1ccc(Cl)cc1)=N\OC(=O)c1ccccc1	-2.0	-10.1	-7.1	19.0	0.6	-4.2
COc1ccc(CCNC(=O)CNS(=O)(=O)c2ccc(Cl)cc2)cc1	-0.7	0.8	24.0*	-22.2	7.6	6.6
Cc1ccc(C(=O)Nc2cccc(C(F)(F)F)c2)cc1NC(=O)c1c[nH]c2cc(C(F)(F)F)ccc2c1=O	4.4	-2.6	-14.1	21.8	1.5	-3.7
CCOc1ccccc1NC(=O)C(c1ccccc1)N1CCN(C(=O)c2ccco2)CC1 (centres undefined)	8.9	-8.4	-18.6	23.0	3.2	4.2
CC(C)C[C@H]1CN=C(Nc2ccccc2)N1CCc1cccc(F)c1	-38.7	57.4*	43.2*	-23.2	85.4*	62.8*
CCN(CC)CCN(Cc1cc2cc3c(cc2[nH]c1=O)OCO3)C(=S)NCCCOC	9.5	-12.3	0.0	26.5	0.5	-7.3
Cc1ccc(NC(=O)CSc2nnc(-c3cnccn3)n2Cc2ccco2)cc1	-1.4	1.2	1.8	-6.6	0.4	-6.7
CSc1ccc2c(c1)C(N1CCN(C)CC1)Cc1ccc(F)cc1S2 (centres undefined)	-26.9	69.2*	0.8	8.7	1.1	-6.7
COc1ccc(C(=O)CSc2nnc(-c3cccs3)n2-c2ccccc2)cc1	4.3	-3.2	-18.1	15.2	0.7	-3.0
CCNc1nc(NC(C)(C)C)nc(N2CCCCC2)n1	-27.9	85.7*	-8.1	21.1	4.8	-10.6
Cc1cc(N2CCCC2)ccc1/C=C1\NC(=S)N(C)C1=O	-13.1	18.5	19.8	-1.2	16.9*	22.8*
Cc1ccsc1C(=O)N(C)C1CCS(=O)(=O)C1 (centres undefined)	2.4	1.4	-20.0	2.9	0.5	-0.8
CCC1CCCCN1C(=O)CCCOc1ccccc1 (centres undefined)	3.2	0.2	5.1	-4.0	0.1	-3.5
Cc1cc(C)c(S(=O)(=O)NC2CCN(Cc3ccccc3)CC2)c(C)c1	1.9	-2.9	-9.5	13.5	1.5	-5.0
Cc1ccccc1Cc1c(C)nc2nc(SCC(=O)NCCCN3CCCCC3)nn2c1C	-30.8	50.8*	-2.2	0.2	0.3	-13.0
CCOC(=O)Nc1ccc2c(c1)N(C(=O)C(C)N1CCCC1)c1ccccc1CC2 (centres undefined)	-35.4	91.0*	-6.4	4.2	0.1	-11.9
COC(OC)C1(CCc2ccccc2)NC(=O)NC1=O (centres undefined)	-3.3	2.0	-1.3	-13.7	0.1	-3.1
Cc1ccc(Cc2c(C3CCCCC3)nc3cc(C)c(Br)c(C)n23)cc1	3.5	-25.6	-32.2	25.8	1.1	-0.3
CC(=C/c1ccccc1)/C=N/n1c(-c2ccncc2)n[nH]c1=S	4.9	-0.5	-4.0	0.1	0.2	29.6*
C[C@H]1CN(CCc2ccccc2)C(=O)[C@@H]1CC(=O)NCc1ccccc1	12.4	-18.2	-6.8	7.3	0.3	-5.0
SMILES	M1 PAM	CHRM1 antagonist	CHO-K1 Ca antag	CHO-K1 Ca PAM	CHO-K1 Ca ag	CHRM1 agonist
O=C(CCC1CCCN(Cc2ccc3c(c2)CCO3)C1)NCc1ccc(F)c(F)c1 (centres undefined)	-29.7	32.8*	12.4	-5.7	-0.1	-11.8
COC(=O)c1sc(NC(=O)CSc2nnnn2-c2ccc(C)cc2C)nc1C	9.0	-6.3	26.0*	-6.1	-0.3	1.0
Cc1ccc(S(=O)(=O)N2CCOC2CNC(=O)C(=O)NCCCN2CCOCC2)cc1 (centres undefined)	23.5*	-28.7	-4.8	-14.8	0.3	-0.7
COCCNc1nc(Nc2ccc(C(=O)OC)cc2)c2sccc2n1	-5.3	-5.8	-8.4	19.7	3.7	-4.1
O=C(NCc1ccc2c(c1)OCO2)c1cc(-c2ccccc2)nn1CC1CC(c2cccnc2)=NO1 (centres undefined)	-5.4	1.6	-11.1	7.1	3.1	-5.4
COCCn1c(SCc2ccc(C(=O)OC)o2)nc2ccccc2c1=O	-2.1	-3.8	-2.0	-6.7	2.4	-9.6
CCCCCOCC1CC(C/C(C)=N/NC(N)=O)(C(=O)OCC)C(=O)O1 (centres undefined)	-5.0	7.0	-2.8	1.2	0.2	-3.5
Cc1cccc(C)c1NC(=O)c1cc(S(=O)(=O)N2CCc3ccccc32)cn1C	-3.7	-1.4	1.6	0.1	0.8	-4.6
O=C(c1cccc(C(F)(F)F)c1)C1CCCN(Cc2cccc(OCCO)c2)C1 (centres undefined)	-30.9	38.7*	9.1	-1.8	3.6	-11.4
Cc1ccc(CNC(=O)c2cccnc2Sc2cccc(Cl)c2)cc1	7.2	-5.9	-16.1	28.7	6.2	22.4*
CCN(CC)c1ccc(/C=C(/C#N)c2nc3ccccc3[nH]2)c(OC(C)C)c1	-40.6	63.7*	8.7	-0.2	12.8	55.2*
CC1(C)Cc2cccc(OCC(=O)NCc3ccccc3F)c2O1	-12.0	29.0*	-12.5	-12.5	0.7	-2.6
O=[N+]([O-])C(/C=C(\Cl)[N+](=O)[O-])=C1N(Cc2ccc(Cl)nc2)CCN1Cc1ccc(Cl)nc1	8.0	-4.9	-7.7	0.8	-0.3	-10.4
Cc1ccc2c(c1)CCCN2CC(=O)N(C)c1c(N)n(Cc2ccccc2)c(=O)[nH]c1=O	9.8	-6.5	-2.7	16.1	0.3	-3.6
C[C@H](CO)N1C[C@H](C)[C@@H](CN(C)S(=O)(=O)c2ccccc2)Oc2c(NC(=O)NC3CCCCC3)cccc2C1=O	-2.1	4.0	0.4	-10.4	-0.3	-7.4
CN(C)S(=O)(=O)c1ccc(C(=O)Nc2ccc(CN3CCCC3)cc2)cc1	-18.0	40.7*	-8.1	15.4	-0.3	-5.4
CN(Cc1ccc(Cl)cc1)C(=O)CNC(=O)C12CC3CC(CC(C3)C1)C2	8.5	-9.8	-2.4	7.5	2.4	0.1
CC1CCCN(CC(=O)Nc2ccc(S(=O)(=O)N3CCCC3)cc2)C1 (centres undefined)	-33.5	66.9*	2.9	-12.3	0.0	-12.4
Cn1c(=O)c2c(nc(SCCN3CCCCC3)n2Cc2ccc(Cl)cc2)n(C)c1=O	-26.0	32.5*	-6.7	11.4	0.3	-6.8
Cc1cc(C)cc(C(=O)NC(CC(N)=O)c2ccc(NCC3CC3)c([N+](=O)[O-])c2)c1 (centres undefined)	6.5	-0.9	-15.3	24.9	0.9	-2.7
Cn1c(-c2ccccc2)cnc1NCc1cccc([N+](=O)[O-])c1	-23.4	36.2*	-8.6	12.8	0.7	-8.9
Cc1ccc(C)c(C(C)NC(=S)NCc2ccc(F)cc2)c1 (centres undefined)	-6.6	11.2	-8.7	6.6	16.6*	10.2
O=S1(=O)C[C@H](N2CCCC2)[C@@H](COCc2ccccc2)N1	12.9	5.9	24.8*	-7.8	-0.5	9.6

High-throughput results from PubChem.
